PubChem BioAssay (Tox21)
Values without a mark were called inactive. Inconclusive results are not listed. A call without a number means that no potency is given here. Calls of active or inactive are those of the source. Unless noted, calls come from the whole dose curve; as a rule, active = well fitted curve in the direction sought with a large enough effect in the repeat runs; inconclusive = weak or mixed curves; inactive = no such curve, though single readings can be large; an effect the other way counts as inactive or inconclusive.

Experiments:
[1] = qHTS assay to identify small molecule agonists of the estrogen receptor alpha (ER-alpha) signaling pathway in the presence of an antagonist - cell viability counter screen (AID 1259386);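 note: cells exposed to compounds for 22 h at 37 °C before the viability read; nearly all actives have a fitted effect of over 30% in size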; note: potency is the fitted concentration of half-maximal effect
Summary of the method: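 VM7Luc4E2 cells (endogenous full-length ER-alpha, 4×ERE-luciferase) were held 5 days in phenol red-free medium with 10% charcoal-stripped FBS, plated, then given 10.0nM ICI-182,780 and compounds at 15 concentrations for 22hr at 37C; viability read by CellTiter-Fluor fluorescence.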

[2] = target: Progesterone receptor (Homo sapiens) (UniProt P06401); experiment: qHTS assay to identify small molecule agonists of the progesterone receptor (PR) signaling pathway (AID 1346784; calls by dose curve; note: nearly all actives have a fitted effect of over 30% in size)
Summary of the method: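 The screen uses PR-UAS-bla HEK 293T cells in charcoal-stripped serum (2%). Compounds are applied for 16 hr at 37C after a 6 hr pre-incubation, and reporter activity is detected with a FRET beta-lactamase substrate after 2 hr at room temperature.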

[3] = target: Progesterone receptor (Homo sapiens) (UniProt P06401); experiment: qHTS assay to identify small molecule antagonists of the progesterone receptor (PR) signaling pathway (AID 1346795; active = well fitted inhibition curve with a large enough effect in the signal ratio in the repeat runs, not every such curve was filed as active; the % refers to the signal ratio; note: potency is the fitted concentration of half-maximal effect)
Summary of the method: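 After 6 hr plating at 37C in 2% stripped-serum medium, PR-UAS-bla HEK293T cells got compounds, then 1 nM R5020. Sixteen hours later, LiveBLAzer substrate was applied for 2 hr at room temperature and fluorescence was recorded.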

[4] = qHTS assay to identify small molecule antagonists of the progesterone receptor (PR) signaling pathway - cell viability counter screen (AID 1346798); note: series mostly up to about 92 µM; nearly all actives have a fitted effect of over 50% in size
Summary of the method: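 Viability was determined by ATP-based luminescence (CellTiter-Glo) in PR-UAS-bla HEK293T cells cultured in 2% charcoal-stripped serum and incubated 16 hr with compounds under R5020 stimulation.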

[5] = qHTS assay to identify small molecule agonists of the progesterone receptor (PR) signaling pathway - cell viability counter screen (AID 1346799; calls by dose curve; note: nearly all actives have a fitted effect of over 45% in size)
Summary of the method: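 Viability was scored by ATP luminescence (CellTiter-Glo, 30 min, room temperature) in the same wells used for the reporter readout, after 16 hr compound exposure of PR-UAS-bla HEK293T cells.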

[6] = qHTS assay to identify small molecule antagonists of the TGF-beta/Smad signaling pathway - cell viability counter screen (AID 1346824); note: nearly all actives have a fitted effect of over 50% in size
Summary of the method: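 SBE-bla HEK 293T cells, incubated overnight, then compound plus 0.25 ng/mL TGF-beta1 (stock added) for 5 hr at 37 C. Viability was read in the same wells by CellTiter-Glo luminescence after 30 min at room temperature.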

[7] = qHTS assay to identify small molecule agonists of the TGF-beta/Smad signaling pathway - cell viability counter screen (AID 1346829); note: top concentration of the series differs between compounds; nearly all actives have a fitted effect of over 45% in size
Summary of the method: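 After overnight seating at 37 C and 5% CO2, reporter cells got compounds for 5 hr and FRET substrate for 2 hr; cell viability then came from CellTiter-Glo luminescence.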

[8] = qHTS assay to identify small molecule agonists of the TGF-beta/Smad signaling pathway (AID 1346859; active = well fitted activation curve with a large enough effect in the signal ratio in the repeat runs, not every such curve was filed as active; the % refers to the signal ratio; note: series mostly up to about 77 µM)
Summary of the method: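 Dual-wavelength fluorescence (460/530 nm emission) quantified beta-lactamase expression under the Smad binding element in HEK 293T cells following 5 hr compound treatment at 37 C.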

[9] = target: Thyrotropin-releasing hormone receptor (Homo sapiens) (UniProt P34981); experiment: qHTS assay to identify small molecule antagonists of the thyrotropin-releasing hormone receptor (TRHR) signaling pathway (AID 1346877; active = well fitted inhibition curve with a large enough effect in the repeat runs, not every such curve was filed as active; note: series mostly up to about 51 µM)
Summary of the method: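 TRHR-expressing HEK293 cells were seeded, cultured 18 h at 37 °C, then loaded with calcium dye for 2 h. Compounds were pre-incubated 5 min at room temperature before 1 nM TRH (final) was added, and kinetic fluorescence was recorded for 3 min.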

[10] = target: Thyrotropin-releasing hormone receptor (Homo sapiens) (UniProt P34981); experiment: qHTS assay to identify small molecule agonists of the thyrotropin-releasing hormone receptor (TRHR) signaling pathway (AID 1346891; calls by dose curve; note: series mostly up to about 58 µM)
Summary of the method: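 Kinetic fluorescence (3 min, 1 s intervals) reported intracellular calcium after compound transfer onto TRHR-Hek293 cells pre-loaded with dye for 2 h at 37 °C.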

[11] = Human pregnane X receptor (PXR) small molecule agonists, qHTS cell viability counter screen (AID 1346977); note: nearly all actives have a fitted effect of over 50% in size; note: potency is the fitted concentration of half-maximal effect
Summary of the method: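 HepG2 cells stably carrying the PXR-Luc reporter are cultured with 5% charcoal-stripped FBS and treated with compounds for 24hr. CellTiter-Fluor is added at 23hr and fluorescence is read after 1hr.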

[12] = Caspase-3/7 induction in HepG2 cells by small molecules, qHTS assay (AID 1346978); note: nearly all actives have a fitted effect of over 15% in size
Summary of the method: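 Wild-type HepG2 cells, 2,000/well, settled 5 hr at 37 C and 5% CO2, then compound-treated for 17 hr; caspase-3/7 activity read by luminescent Caspase-Glo 3/7 after 30 min at room temperature.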

[13] = Caspase-3/7 induction in CHO-K1 cells by small molecules, qHTS cell viability counter screen (AID 1346979); note: nearly all actives have a fitted effect of over 35% in size; note: potency is the fitted concentration of half-maximal effect
Summary of the method: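 Seeding: 1,500 CHO-K1 cells/well. Rest: 5hr, 37C. Treatment: compounds in DMSO, 16hr. Read: CellTiter-Fluor, 1hr, fluorescence.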

[14] = Caspase-3/7 induction in CHO-K1 cells by small molecules, qHTS assay (AID 1346980); note: nearly all actives have a fitted effect of over 15% in size
Summary of the method: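 Wild-type CHO-K1 cells exposed to compounds for 17hr at 37 C, 5% CO2. Caspase-3/7 activity then measured by Caspase-Glo 3/7 luminescence after 30min at room temperature.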

[15] = Caspase-3/7 induction in HepG2 cells by small molecules, qHTS cell viability counter screen (AID 1346981); note: nearly all actives have a fitted effect of over 30% in size; note: potency is the fitted concentration of half-maximal effect
Summary of the method: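 Wild-type HepG2 cells (2,000/well) were allowed to settle for 5 hr at 37 C, 5% CO2, then dosed with compounds in DMSO by pin transfer. After 16 hr at 37 C, CellTiter-Fluor was added and fluorescence read 1 hr later.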

[16] = target: Nuclear receptor subfamily 1 group I member 2 (Homo sapiens) (UniProt O75469); experiment: Human pregnane X receptor (PXR) small molecule agonists, qHTS assay (AID 1346982); note: nearly all actives have a fitted effect of over 35% in size
Summary of the method: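 PXR-Luc HepG2 cells (CYP3A4 promoter-driven luciferase) were seeded in medium with 5% charcoal-stripped FBS, left 5 hr at 37 C, then exposed to compounds in DMSO for 24 hr. Luminescence was read after ONE-Glo addition.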

[17] = target: Cytochrome P450 2D6 (Homo sapiens) (UniProt P10635); experiment: Cytochrome P450 Family 2 Subfamily D Member 6 (CYP2D6) small molecule antagonists: luciferase reporter qHTS assay (AID 1671196); note: nearly all actives have a fitted effect of over 50% in size; note: potency is the fitted concentration of half-maximal effect
Summary of the method: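 CYP2D6 enzyme–substrate mix was held with compound for 10 min at room temperature, then NADPH regeneration solution was added and the reaction ran 1 h at room temperature. Luciferin product was detected by luminescence after 20 min with detection reagent.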

[18] = target: Nuclear receptor subfamily 1 group I member 2 (Rattus norvegicus) (UniProt Q9R1A7); experiment: Rat pregnane X receptor (rPXR) activation by small molecules, qHTS assay (AID 1346983); details: rPXR luciferase reporter cells, One-Glo luminescence, 24 h; max activation: hits give high values; note: nearly all actives have a fitted effect of over 20% in size
Summary of the method: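 Cell-based rPXR activation assay: rPXR cells, 2,000 per well, rested 5hr at 37 C, then exposed to compounds in DMSO for 24 hr at 37 C. Luciferase activity read by One-Glo luminescence after 30 min at room temperature.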

[19] = target: Nuclear receptor subfamily 1 group I member 2 (Homo sapiens) (UniProt O75469); experiment: CYP3A4 induction through human pregnane X receptor (PXR) by small molecules, qHTS assay (AID 1346984); note: nearly all actives have a fitted effect of over 40% in size
Summary of the method: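 DPX-2 cells (HepG2 co-transfected with PXR and CYP3A4 promoter-luciferase) treated with compounds 24 h at 37C; luciferin-IPA CYP3A4 substrate 3uM final added for 3 h, then One-Glo; luminescence read. qHTS format.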

[20] = target: Nuclear receptor subfamily 1 group I member 2 (Homo sapiens) (UniProt O75469); experiment: Human pregnane X receptor (PXR) activation by small molecules, qHTS assay (AID 1346985); note: nearly all actives have a fitted effect of over 40% in size
Summary of the method: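 DPX-2 cells (HepG2 co-transfected with a PXR response element and a CYP3A4-promoter luciferase construct) were seeded at 2,000 per well, rested 5 hr at 37C, then exposed to DMSO-dissolved compounds for 24 hr. Activation was read as luciferase luminescence.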

Thyrotropin-releasing hormone receptor (Homo sapiens), sequence (P34981 whole entry, looked up): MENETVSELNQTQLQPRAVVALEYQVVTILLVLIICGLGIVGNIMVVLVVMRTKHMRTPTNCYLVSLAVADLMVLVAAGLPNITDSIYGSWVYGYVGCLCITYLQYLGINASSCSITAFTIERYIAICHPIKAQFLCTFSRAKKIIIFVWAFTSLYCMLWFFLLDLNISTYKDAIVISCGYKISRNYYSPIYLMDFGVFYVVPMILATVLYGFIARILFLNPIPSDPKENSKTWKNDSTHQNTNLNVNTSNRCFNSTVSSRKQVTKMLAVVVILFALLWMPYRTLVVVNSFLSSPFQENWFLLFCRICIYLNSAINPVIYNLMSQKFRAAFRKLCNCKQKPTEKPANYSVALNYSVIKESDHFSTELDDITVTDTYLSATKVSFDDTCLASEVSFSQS
Progesterone receptor (Homo sapiens), sequence (P06401 whole entry, looked up): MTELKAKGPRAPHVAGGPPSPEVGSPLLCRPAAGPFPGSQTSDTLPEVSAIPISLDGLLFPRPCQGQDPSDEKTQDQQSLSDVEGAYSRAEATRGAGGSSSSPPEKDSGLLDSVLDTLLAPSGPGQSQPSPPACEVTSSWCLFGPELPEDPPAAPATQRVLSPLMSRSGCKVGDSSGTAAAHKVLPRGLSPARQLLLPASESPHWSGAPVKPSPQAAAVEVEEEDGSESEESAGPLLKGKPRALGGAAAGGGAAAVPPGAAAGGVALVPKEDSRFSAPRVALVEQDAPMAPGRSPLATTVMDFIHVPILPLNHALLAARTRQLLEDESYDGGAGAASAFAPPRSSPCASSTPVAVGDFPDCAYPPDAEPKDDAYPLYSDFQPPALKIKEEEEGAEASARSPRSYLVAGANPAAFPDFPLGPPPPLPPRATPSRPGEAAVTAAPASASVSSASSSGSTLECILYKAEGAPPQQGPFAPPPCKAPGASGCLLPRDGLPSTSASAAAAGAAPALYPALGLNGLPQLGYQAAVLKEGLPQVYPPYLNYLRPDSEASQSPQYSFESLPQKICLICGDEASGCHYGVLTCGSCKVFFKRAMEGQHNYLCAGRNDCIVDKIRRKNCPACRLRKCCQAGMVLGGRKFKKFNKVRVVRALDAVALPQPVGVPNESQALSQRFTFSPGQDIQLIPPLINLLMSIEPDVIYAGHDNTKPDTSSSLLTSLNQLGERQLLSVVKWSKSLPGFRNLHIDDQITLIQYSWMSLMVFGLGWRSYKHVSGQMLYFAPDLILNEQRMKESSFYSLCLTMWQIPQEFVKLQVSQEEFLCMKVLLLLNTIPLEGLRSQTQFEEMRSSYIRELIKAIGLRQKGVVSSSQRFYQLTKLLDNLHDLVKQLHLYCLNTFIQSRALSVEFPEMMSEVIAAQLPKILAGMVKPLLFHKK
Nuclear receptor subfamily 1 group I member 2 (Homo sapiens), sequence (O75469 whole entry, looked up): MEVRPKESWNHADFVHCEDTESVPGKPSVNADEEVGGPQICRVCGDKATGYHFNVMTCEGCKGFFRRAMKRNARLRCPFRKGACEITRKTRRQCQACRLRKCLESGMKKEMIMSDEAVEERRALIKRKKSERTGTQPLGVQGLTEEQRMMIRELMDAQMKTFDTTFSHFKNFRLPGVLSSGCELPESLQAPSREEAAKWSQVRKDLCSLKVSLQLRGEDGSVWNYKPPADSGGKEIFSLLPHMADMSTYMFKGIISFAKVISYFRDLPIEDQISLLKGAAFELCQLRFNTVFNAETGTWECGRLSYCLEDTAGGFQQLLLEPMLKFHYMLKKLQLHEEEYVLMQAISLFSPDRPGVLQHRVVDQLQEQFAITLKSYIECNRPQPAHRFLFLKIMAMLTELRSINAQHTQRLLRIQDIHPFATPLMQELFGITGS
Cytochrome P450 2D6 (Homo sapiens), sequence (P10635 whole entry, looked up): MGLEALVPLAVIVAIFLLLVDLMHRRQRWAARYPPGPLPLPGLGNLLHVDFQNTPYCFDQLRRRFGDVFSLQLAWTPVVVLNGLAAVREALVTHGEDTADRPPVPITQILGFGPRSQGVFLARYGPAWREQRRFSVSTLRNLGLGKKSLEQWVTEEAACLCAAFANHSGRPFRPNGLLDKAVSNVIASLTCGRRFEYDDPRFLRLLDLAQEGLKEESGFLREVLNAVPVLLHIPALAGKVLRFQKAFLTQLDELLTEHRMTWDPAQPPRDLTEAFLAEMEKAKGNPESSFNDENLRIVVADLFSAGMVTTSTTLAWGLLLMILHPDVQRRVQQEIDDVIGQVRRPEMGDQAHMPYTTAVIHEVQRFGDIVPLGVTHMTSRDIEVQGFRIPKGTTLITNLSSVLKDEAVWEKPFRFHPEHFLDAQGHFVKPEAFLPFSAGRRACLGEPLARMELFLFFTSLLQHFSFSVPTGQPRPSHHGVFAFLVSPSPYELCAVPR
Nuclear receptor subfamily 1 group I member 2 (Rattus norvegicus), sequence (Q9R1A7 whole entry, looked up): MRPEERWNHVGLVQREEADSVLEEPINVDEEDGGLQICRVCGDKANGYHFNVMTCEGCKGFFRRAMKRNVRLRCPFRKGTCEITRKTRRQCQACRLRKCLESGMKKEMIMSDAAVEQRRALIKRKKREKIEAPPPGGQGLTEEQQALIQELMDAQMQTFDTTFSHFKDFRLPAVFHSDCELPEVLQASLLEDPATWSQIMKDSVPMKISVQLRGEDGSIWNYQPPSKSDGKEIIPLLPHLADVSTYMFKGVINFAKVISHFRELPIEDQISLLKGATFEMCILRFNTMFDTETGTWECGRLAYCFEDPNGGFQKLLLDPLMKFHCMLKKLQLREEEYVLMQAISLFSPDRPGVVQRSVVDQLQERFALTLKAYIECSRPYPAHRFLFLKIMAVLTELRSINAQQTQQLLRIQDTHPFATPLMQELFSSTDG

Row | SMILES | Potency [1] | outcome [2] | Potency [3] | Potency [4] | Potency [5] | Potency [6] | Potency [7] | outcome [8] | outcome [9] | Potency [10] | Potency [11] | outcome [12] | Potency [13] | Potency [14] | Potency [15] | Potency [16] | Potency [17] | max activation [18] | Potency [19] | Potency [20]
1 | CCN(CC)C(C)=O | inactive | inactive | inactive | inactive | inactive | inactive | inactive | inactive | inactive | inactive | inactive | inactive | inactive | inactive | inactive | inactive |  |  |  | 
2 | Cc1cc(C)c(S(=O)(=O)O)cc1N=Nc1cc(S(=O)(=O)O)c2ccccc2c1O | 27.3 µM (active) | inactive | inactive | inactive | inactive | inactive | inactive | inactive | inactive | inactive | 24.3 µM (active) | inactive | 30.6 µM (active) | inactive | 34.4 µM (active) | inactive |  |  |  | 
3 | O=[N+]([O-])c1cccc(Cl)c1Cl | inactive | inactive | inactive | inactive | inactive | inactive | inactive | inactive | inactive |  | inactive |  | inactive | inactive | inactive | inactive | inactive |  |  | 
4 | CCCCCCCCC(CO)CCCCCC (stereo not drawn) | inactive | inactive | inactive | inactive | inactive | inactive | inactive | inactive |  |  | inactive | inactive | inactive | inactive | inactive | inactive | inactive |  |  | 
5 | CC(=O)SCc1ccco1 | inactive | inactive | inactive | inactive | inactive | inactive | inactive | inactive | inactive | inactive | inactive | inactive |  | inactive | inactive | inactive | inactive |  |  | 
6 | CN1CCN(C2=Nc3cc(Cl)ccc3Nc3ccccc32)CC1 | inactive | inactive | 23.7 µM (active) | inactive | inactive | inactive | inactive | inactive | inactive | inactive | 23.7 µM (active) |  |  | inactive | 23.7 µM (active) | inactive |  |  |  | 
7 | CC(C)NCC(O)c1cc(O)cc(O)c1 (stereo not drawn) | inactive | inactive | inactive | inactive | inactive | inactive | inactive | inactive |  |  | inactive | inactive | inactive | inactive | inactive | inactive | inactive | -6.91% | inactive | inactive
8 | CC(=O)O[C@@H]1C(=O)O[C@@H]2[C@H]1OC(=O)[C@@H]2OC(C)=O | inactive | inactive | inactive | inactive | inactive | inactive | inactive | inactive | inactive | inactive | inactive | inactive | inactive | inactive | inactive | inactive | inactive |  |  | 
9 | CCCCCCCCN(C)C | inactive | inactive | inactive | inactive | inactive | inactive | inactive | inactive | inactive | inactive | inactive | inactive | inactive |  | inactive | inactive | inactive |  |  | 
10 | C=CC(C)(CCC=C(C)C)OC(=O)c1ccccc1 (stereo not drawn) | inactive | inactive | inactive | inactive | inactive | inactive | inactive | inactive | inactive | inactive | inactive | inactive |  | inactive |  |  | inactive |  |  | 
11 | Cc1ccc(C(N)=O)cc1N | inactive | inactive | inactive | inactive | inactive | inactive | inactive | inactive |  |  | inactive | inactive | inactive | inactive | inactive | inactive | inactive |  |  | 
12 | COc1ccccc1OC(=O)Oc1ccccc1OC | inactive | inactive | 26.6 µM (active) | inactive | inactive | inactive | inactive | inactive | inactive | inactive | inactive | inactive | inactive | inactive | inactive | inactive |  | -1.11% | inactive | inactive
13 | CCCCCCCCCCCCCCC1CO1 (stereo not drawn) | inactive | inactive | inactive | inactive | inactive | inactive | inactive | inactive | inactive | inactive | inactive | inactive |  |  | inactive | inactive | inactive |  |  | 
14 | CCN(CC)CCOC(=O)C1(c2ccccc2)CCCC1 | inactive | inactive | inactive | inactive | inactive | inactive | inactive | inactive | inactive | inactive | inactive |  | inactive | inactive | inactive |  | 1.38 µM (active) | 1.06% | inactive | 
15 | CCCCCCc1ccc(N)cc1 | inactive | inactive | inactive | inactive | inactive | inactive | inactive | inactive | inactive | inactive | inactive |  | inactive | inactive |  |  |  |  |  | 
16 | CC(=O)/C=C/C1C(C)=CCCC1(C)C (stereo not drawn) | inactive | inactive | inactive | inactive | inactive | inactive | inactive | inactive | inactive | inactive | inactive | inactive | inactive | inactive | inactive | inactive | inactive |  |  | 
